Assay outcomes (PubChem)
Mito fusion act: qHTS Assay for Small Molecule Inhibitors of Mitochondrial Division or Activators of Mitochondrial Fusion | AID 485298, 2010 | S. cerevisiae fusion-defective mutant growth rescue, CellTiterGlo 48 h | 320,000 compounds, 0.23% hits | Potency, µM (series often up to 46.1 µM), without a hit: top-dose growth rescue (activation), actives largely listed as activators; also: % of control where 0% means no effect; nearly all actives have a fitted effect of over 45% in size
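Growth-rescue viability read-out: after 48 h at the non-permissive 37C in glycerol/ethanol YPEG, yeast mitochondrial fusion mutants are measured by CellTiterGlo luminescence; compounds (23 nl pinned per well) restoring growth score as division inhibitors or fusion activators.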
Integrin act MD: qHTS for Activators of Integrin-Mediated Alleviation for Muscular Dystrophy; 350,000 compounds, 0.064% hits; Potency, µM (top dose mostly 38.3 µM), for inactives: at the highest dose activation, hits mostly activators; AID 624291, 2012; alpha7betagal myoblasts, beta-gal FDG fluorescence, 48 h;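 also: 100% = response of the positive control SU9516; nearly all actives have a fitted effect of over 60% in size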
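Alpha7betagal+/- myoblasts (passage 13) were plated 16-24 hr, then exposed to compounds (1:260 dilution of DMSO stock) for 48 hours at 37C. After MPER lysis, β-galactosidase reporter activity was read as FDG fluorescence (ex 480/em 540) after 30 minutes.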
VP16 counter: VP16 counterscreen qHTS for inhibitors of ROR gamma transcriptional activity. 310,000 compounds, 3.5% hits. Drosophila S2 Gal4-VP16 UAS-luciferase, luminescence, 20 h. Potency, µM (top dose mostly 53.6 µM), for the others: at the highest dose activity, negative = inhibition, usual class: inhibitors;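 also: Gal4-VP16 expression switched on by copper sulfate through the metallothionein promoter; % is scaled to controls: 0 for no effect and ±100 for the full control effect; nearly all actives have a fitted effect of over 50% in size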
uPA generation: qHTS for Inhibitors of Cell Surface uPA Generation; Potency, µM (doses to about 38.3 µM), for the others: at the highest dose activity change, negative = inhibition, hits mostly inhibitors; cell surface uPA generation assay, qHTS; 330,000 compounds, 0.31% hits; AID 540303, 2011; active = well fitted inhibition curve with a large enough effect; inconclusive = small, poorly fitted or top-dose-only effect; inactive = no such curve, though single readings can be large or run the other way; tested in mouse RAW 264.7 cells; also: % is scaled to controls: 0 for no effect and ±100 for the full control effect; nearly all actives have a fitted effect of over 55% in size
Chronic BCR inh: qHTS Assay to Find Inhibitors of Chronic Active B-Cell Receptor Signaling; ABC-DLBCL IkBa-CBG/CBR reporter, luminescence ratio, 4 h; Potency, µM (titrated, usually from 46.1 µM), inactives show at the highest dose activity change, negative = inhibition, usual class: inhibitors; 340,000 compounds, 0.05% hits; AID 493014, 2011; active = well fitted inhibition curve with a large enough effect in the signal ratio, with a control signal flat, not every such curve was filed as active; inconclusive = small, poorly fitted or top-dose-only effect, or effect the other way, or a change in a side signal; the % refers to the signal ratio;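 also: plate controls were basal doxycycline-induced cells for no effect and cells given 10 µM MG132 for full effect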
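Compounds up to 46 uM were incubated four hours with TMD8 cells whose green CBG68 luciferase is fused to IkappaBalpha; red CBR luminescence normalised the signal, and concentration-effect curves were fitted to fusion, red and ratio data.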
RORgamma inh: qHTS for inhibitors of ROR gamma transcriptional activity; 310,000 compounds, 5.4% hits; Potency, µM (titrated, usually from 53.6 µM), for inactives: top-dose activity change, negative = inhibition, usual class: inhibitors; Drosophila S2 Gal4-RORgamma UAS-luciferase reporter, 20 h; AID 2551, 2010; also: % is scaled to controls: 0 for no effect and ±100 for the full control effect; nearly all actives have a fitted effect of over 60% in size
Target sequence (P51450 whole entry, looked up, the tested form may be a part): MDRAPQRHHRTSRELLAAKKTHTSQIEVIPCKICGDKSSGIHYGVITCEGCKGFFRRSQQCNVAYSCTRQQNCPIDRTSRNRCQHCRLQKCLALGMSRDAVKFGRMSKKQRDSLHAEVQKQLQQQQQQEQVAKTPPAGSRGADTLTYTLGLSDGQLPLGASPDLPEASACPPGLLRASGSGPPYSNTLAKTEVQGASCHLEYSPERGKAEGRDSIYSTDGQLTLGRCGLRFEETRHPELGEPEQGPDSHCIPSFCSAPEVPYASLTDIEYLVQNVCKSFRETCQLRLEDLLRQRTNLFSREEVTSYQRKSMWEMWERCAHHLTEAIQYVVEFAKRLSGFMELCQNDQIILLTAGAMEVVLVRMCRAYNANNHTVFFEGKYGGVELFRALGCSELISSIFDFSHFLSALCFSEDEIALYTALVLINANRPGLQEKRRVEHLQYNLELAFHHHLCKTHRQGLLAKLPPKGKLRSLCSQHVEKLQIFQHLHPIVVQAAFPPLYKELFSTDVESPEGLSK
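Drosophila Schneider cells stably carrying a metallothionein-driven Gal4 DBD–ROR gamma fusion and a UAS-Photinus luciferase reporter were exposed to compound for 1 hr, then induced with copper sulfate (700 uM final) for 20 hr at ambient temperature before luminescence reading.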
Numbers without * were called inactive; ? = inconclusive; / = not tested or not shown; [ ] = dose if it differs, or a comment. This is a sample that favours compounds with a hit; in the whole collection about 5.5% have one here. Unless noted, calls follow the shape of the dose curve; as a rule, active = well fitted curve in the direction sought with a large enough effect; inconclusive = small, poorly fitted or top-dose-only effect, or another doubt; inactive = no such curve, though single readings can be large; an effect the other way counts as inactive or inconclusive. Potency is read from the fitted curve at half-maximal effect.

SMILES	Mito fusion act	Integrin act MD	VP16 counter	uPA generation	Chronic BCR inh	RORgamma inh
CN(C)c1nc(NCc2ccccc2)nc(N/N=C/c2cccc(Br)c2)n1	-4%	12%	11µM*	2%	?	3.5µM*
CCOc1ccc2oc(C(=O)OCC(=O)NC(=O)NC)c(C)c2c1	4%	7.1µM*	6%	1%	0%	16%
Cc1ccc2c(c1)N(C(=O)CCC(=O)NCc1cccc(Cl)c1)CC(C)O2 (stereo not given)	16µM*	7%	-13%	-9%	5%	-41%
COC(=O)c1n[nH]n(-c2cc(Cl)cc(Cl)c2)c1=O	8%	8%	2%	4%	?	6%
Cc1cc(C)c(NC(=O)CSc2nnc3[nH]c(=O)cc(C)n23)c(C)c1	/	/	/	/	10%	/
CC(=NNC(=O)c1ccc(NS(=O)(=O)c2cccs2)cc1)c1ccc(OCC(N)=O)cc1	/	-26%	/	17%	?	/
Cc1cc(NCc2ccccn2)n2ncc(-c3ccccc3)c2n1	4%	?	0.32µM*	-5%	?	0.089µM*
O=[N+]([O-])c1cc(-c2ncccn2)c([N+](=O)[O-])s1	-7%	0%	7.1µM*	?	?	4µM*
S=C(NCCc1ccccn1)Nc1ccccc1	-5%	14%	?	-6%	?	20µM*
C/C(=N\NC(=O)c1cccc(C)c1)c1ccc(N2CCOCC2)cc1	0%	0%	4%	-1%	?	?
COc1ccc(/C=C2\SC(N3CCCCC3)=NC2=O)cc1OC	-4%	-37%	-13%	1%	?	-5%
CCOC(=O)c1[nH]c(C)c(C(=O)Nc2ccc(C)cc2C)c1C	7%	0%	-17%	2.5µM*	-4%	?
CC(CC(=O)Nc1nc2ccccc2[nH]1)n1ccnc1 (stereo not given)	-13%	1%	-1%	2%	?	4%
CCCCCCCNC(=O)C1(CC2CC(c3ccc(Cl)cc3)=NO2)CCN(C(=O)CCCCCBr)CC1 (stereo not given)	-2%	-1%	-3%	-5%	?	42%
C=CCNC(=S)Nc1ccc(N(C)C)cc1	0%	5%	?	-7%	?	11µM*
CSCC[C@H](NC(=O)[C@H](Cc1ccccc1)NC(=O)[C@H](Cc1cnc[nH]1)NC(=O)CNC(=O)[C@@H](NC(=O)[C@H](C)NC(=O)[C@H](Cc1c[nH]c2ccccc12)NC(=O)[C@H](CC(C)C)NC(=O)[C@H](CC(N)=O)NC(=O)CN)[C@@H](C)O)C(N)=O	/	/	0%	/	/	11%
CC12CCC=CC1C(c1cccc(Br)c1)N(Cc1ccccc1)C2=O (stereo not given)	/	/	13µM*	/	/	?
CCCCCCn1c(=O)n2n(c1=O)C[C@]1(OC(=O)NC3CC3)CN(S(=O)(=O)c3ccc(C)cc3)C[C@]1(O)C2	/	27%	/	/	/	/
CC1CC(C)CN(S(=O)(=O)CC23CCC(CC2=O)C3(C)C)C1 (stereo not given)	?	-10%	7%	0%	2%	-12%
C/C(=C\COc1c2ccoc2cc2oc(=O)ccc12)CCC(O)C(C)(C)O (stereo not given)	/	/	-4%	/	/	-14%
CCc1nnc(N/N=C/c2c(Cl)cccc2Cl)n1N	-3%	6%	?	-8%	?	?
Cc1ccc(N2CC(NC(=O)Cc3cccs3)CC2=O)cc1C (stereo not given)	/	/	/	/	-12%	/
COc1ccc(/C=N/NC(=S)SC)cc1OC	-5%	-40%	3.2µM*	-12%	?	1.6µM*
Cc1c(Cl)cccc1NC(=O)CSc1nc(=O)[nH]c2c1CCCC2	/	/	/	/	7%	/
COc1ccc(-c2cc(C(F)F)n3ncc(C(=O)N4CCCCC4)c3n2)cc1	7%	-14%	-13%	-11%	-25%	?
SMILES	Mito fusion act	Integrin act MD	VP16 counter	uPA generation	Chronic BCR inh	RORgamma inh
CC(=O)N1CCC2(CC1)CN(c1cccc(-c3ccccc3)c1)C2	/	/	13µM*	/	/	20%
CN1c2ccccc2-c2nc(SCC(=O)Nc3ccccc3)ncc2S1(=O)=O	/	/	/	/	-4%	/
COc1ccccc1NC(=O)N1CCN(c2ccnc3cc(Cl)ccc23)CC1	0%	-20%	-21%	3%	?	-10%
O=C(Cc1ccc(-c2ccccc2)cc1)NNC(=S)NCc1ccco1	2%	5%	?	-4%	?	5.6µM*
COc1cccc(C=NNc2nc3ccccc3s2)c1OC	/	-4%	/	-7%	/	/
Oc1c(C(Nc2ccccn2)c2ccccn2)ccc2cccnc12 (stereo not given)	0%	-51%	2.2µM*	-13%	-3%	1.1µM*
CN(C)CCCc1cc(C(=O)Nc2ccc(-c3ccncc3)cc2)ccc1O	?	/	9%	/	/	-9%
Cc1ccc(Nc2cc(C)nn2-c2nc(C)cc(C)n2)cc1	-2%	-15%	3.2µM*	-1%	-4%	?
O=C1C2CCCN2C(c2ccccc2)N1c1ccc(F)cc1 (stereo not given)	-2%	5%	0%	-22%	4%	-18%
CC(CCc1ccccc1)N(C)CC(O)c1cccc([N+](=O)[O-])c1 (stereo not given)	-2%	-15%	4%	1%	0%	1%
Cc1cc(C(F)F)n2nc(C(=O)Nc3cccc(S(=O)(=O)N4CCOCC4)c3)nc2n1	-2%	4%	-15%	1%	?	-5%
C/C=C1\COC(C(=O)NCc2ccncc2)(C(F)(F)F)C=C1C=C1CCCCC1 (stereo not given)	/	11%	?	0%	/	16µM*
O=C(CCl)Nc1ccc2c(c1)OCO2	-5%	-55%	4%[10 µM]	-17%	?	18µM*
CSc1ccccc1NC(=O)CN(C)C(=O)CNC(=O)c1ccc(Oc2ccccc2)cc1	/	13%	/	/	/	/
Cc1nnc(N/N=C/c2ccco2)n1N	-1%	-6%	13µM*	-9%	2%	11µM*
Cc1ccccc1-c1nc(Nc2ccncc2)c2ccccc2n1	/	/	-20%	/	/	7.1µM*
CC(=O)c1ccc(NC(=O)CN2C(=O)NC(C)(C3CCCCC3)C2=O)cc1 (stereo not given)	-1%	22%	/	9%	-1%	/
O=C(Nc1nnc(-c2ccco2)o1)c1ccc([N+](=O)[O-])s1	0%	-13%	2.8µM*	-8%	?	0.89µM*
CC1CC=CC2C1C(=O)N(Cc1ccccc1)C2c1ccc(Br)cc1F (stereo not given)	/	/	-19%	/	/	32%
